The supplement of paper PMC10849652
The full data set covers some 8,800 targets. This sample favours those with a hit. About 0.5% of all pairs of compound and target were hits. A number with no mark means an inactive call.

Tests used:
Experiment in all cases: log2 fold change, soluble protein after heating vs DMSO (PISA); higher = thermal stabilisation; K562 lysate, 10 uM; active = over 0.2 and 3.5 SD of the protein, either way, in both replicates (recomputed)
lapatinib = compound: CS(=O)(=O)CCNCc1ccc(-c2ccc3ncnc(Nc4ccc(OCc5cccc(F)c5)c(Cl)c4)c3c2)o1 [lapatinib]
Summary of the method: (§1)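 Thermal stability, expressed as log-two fold change relative to solvent controls, is given from duplicates. Crude K562 extract in PBS pH 7.4 with 1 mM MgCl2, at 1 mg/mL protein, was treated with 10 μM compound for 30 min and heated in aliquots for 3 min across 48°C-58°C. After pooling, adjustment to 0.5% NP-40 at 4°C and centrifugation at 21,000xg for 90 min, supernatant protein was measured by TMTpro 16plex LC-MS/MS with channel sums equalised.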

pictilisib = compound: CS(=O)(=O)N1CCN(Cc2cc3nc(-c4cccc5[nH]ncc45)nc(N4CCOCC4)c3s2)CC1 [pictilisib]
Summary of the method: as §1

crizotinib = compound: C[C@@H](Oc1cc(-c2cnn(C3CCNCC3)c2)cnc1N)c1c(Cl)ccc(F)c1Cl [crizotinib]
Summary of the method: as §1

[1] = compound: C[C@H](C1=CC=C(C=C1)C(=O)NC2=C3C=CNC3=NC=C2)N
Summary of the method: as §1

duvelisib = compound: C[C@H](Nc1ncnc2nc[nH]c12)c1cc2cccc(Cl)c2c(=O)n1-c1ccccc1 [duvelisib]
Summary of the method: as §1

gandotinib = compound: Cc1cc(Nc2cc(CN3CCOCC3)c3nc(C)c(Cc4ccc(Cl)cc4F)n3n2)n[nH]1 [gandotinib]
Summary of the method: as §1

tozasertib = compound: Cc1cc(Nc2cc(N3CCN(C)CC3)nc(Sc3ccc(NC(=O)C4CC4)cc3)n2)n[nH]1 [tozasertib]
Summary of the method: as §1

doramapimod = compound: Cc1ccc(-n2nc(C(C)(C)C)cc2NC(=O)Nc2ccc(OCCN3CCOCC3)c3ccccc23)cc1 [doramapimod]
Summary of the method: as §1

bafetinib = compound: Cc1ccc(NC(=O)c2ccc(CN3CC[C@H](N(C)C)C3)c(C(F)(F)F)c2)cc1Nc1nccc(-c2cncnc2)n1 [bafetinib]
Summary of the method: as §1

[2] = compound: Cc1cccc(CC(=O)N2CCc3c2ccc(-c2cn(C)c4ncnc(N)c24)c3F)n1
Summary of the method: as §1

nilotinib = compound: Cc1cn(-c2cc(NC(=O)c3ccc(C)c(Nc4nccc(-c5cccnc5)n4)c3)cc(C(F)(F)F)c2)cn1 [nilotinib]
Summary of the method: as §1

[3] = compound: Cc1nc(Nc2n[nH]c3c2CN(C(=O)N[C@H](CN(C)C)c2ccccc2)C3(C)C)c2sccc2n1
Summary of the method: as §1

dasatinib = compound: Cc1nc(Nc2ncc(C(=O)Nc3c(C)cccc3Cl)s2)cc(N2CCN(CCO)CC2)n1 [dasatinib]
Summary of the method: as §1

[4] = compound: Cc1ncc(-c2ccnc(Nc3ccc(S(C)(=O)=O)cc3)n2)n1C(C)C
Summary of the method: as §1

[5] = compound: Cn1cc(-c2ccc3c(c2)CCN3C(=O)Cc2cccc(C(F)(F)F)c2)c2c(N)ncnc21
Summary of the method: as §1

quisinostat = compound: Cn1cc(CNCC2CCN(c3ncc(C(=O)NO)cn3)CC2)c2ccccc21 [quisinostat]
Summary of the method: as §1

tipifarnib = compound: Cn1cncc1[C@@](N)(c1ccc(Cl)cc1)c1ccc2c(c1)c(-c1cccc(Cl)c1)cc(=O)n2C [tipifarnib]
Summary of the method: as §1

[6] = compound: NC(=O)Nc1cc(-c2cccc(F)c2)sc1C(=O)N[C@H]1CCCNC1
Summary of the method: as §1

[7] = compound: NC(=O)c1cnc(N[C@@H]2CCCC[C@@H]2N)nc1Nc1cccc(-n2nccn2)c1
Summary of the method: as §1

[8] = compound: NC1(c2ccc(-c3nc4ccn5c(=O)[nH]nc5c4cc3-c3ccccc3)cc2)CCC1
Summary of the method: as §1

Chain of UniProt Q9HAD4 (Q9HAD4 whole entry, looked up): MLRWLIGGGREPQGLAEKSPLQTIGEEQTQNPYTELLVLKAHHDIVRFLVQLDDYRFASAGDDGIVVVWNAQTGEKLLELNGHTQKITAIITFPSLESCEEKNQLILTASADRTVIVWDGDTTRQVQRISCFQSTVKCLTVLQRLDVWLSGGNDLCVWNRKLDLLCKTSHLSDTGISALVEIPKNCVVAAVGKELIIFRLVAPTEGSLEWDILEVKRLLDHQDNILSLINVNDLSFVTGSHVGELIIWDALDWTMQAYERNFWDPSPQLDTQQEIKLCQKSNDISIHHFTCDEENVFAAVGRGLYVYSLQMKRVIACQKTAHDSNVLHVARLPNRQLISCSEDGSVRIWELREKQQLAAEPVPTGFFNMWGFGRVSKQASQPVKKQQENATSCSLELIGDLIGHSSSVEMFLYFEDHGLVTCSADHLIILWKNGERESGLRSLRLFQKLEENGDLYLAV
Chain of UniProt O43592 (O43592 whole entry, looked up): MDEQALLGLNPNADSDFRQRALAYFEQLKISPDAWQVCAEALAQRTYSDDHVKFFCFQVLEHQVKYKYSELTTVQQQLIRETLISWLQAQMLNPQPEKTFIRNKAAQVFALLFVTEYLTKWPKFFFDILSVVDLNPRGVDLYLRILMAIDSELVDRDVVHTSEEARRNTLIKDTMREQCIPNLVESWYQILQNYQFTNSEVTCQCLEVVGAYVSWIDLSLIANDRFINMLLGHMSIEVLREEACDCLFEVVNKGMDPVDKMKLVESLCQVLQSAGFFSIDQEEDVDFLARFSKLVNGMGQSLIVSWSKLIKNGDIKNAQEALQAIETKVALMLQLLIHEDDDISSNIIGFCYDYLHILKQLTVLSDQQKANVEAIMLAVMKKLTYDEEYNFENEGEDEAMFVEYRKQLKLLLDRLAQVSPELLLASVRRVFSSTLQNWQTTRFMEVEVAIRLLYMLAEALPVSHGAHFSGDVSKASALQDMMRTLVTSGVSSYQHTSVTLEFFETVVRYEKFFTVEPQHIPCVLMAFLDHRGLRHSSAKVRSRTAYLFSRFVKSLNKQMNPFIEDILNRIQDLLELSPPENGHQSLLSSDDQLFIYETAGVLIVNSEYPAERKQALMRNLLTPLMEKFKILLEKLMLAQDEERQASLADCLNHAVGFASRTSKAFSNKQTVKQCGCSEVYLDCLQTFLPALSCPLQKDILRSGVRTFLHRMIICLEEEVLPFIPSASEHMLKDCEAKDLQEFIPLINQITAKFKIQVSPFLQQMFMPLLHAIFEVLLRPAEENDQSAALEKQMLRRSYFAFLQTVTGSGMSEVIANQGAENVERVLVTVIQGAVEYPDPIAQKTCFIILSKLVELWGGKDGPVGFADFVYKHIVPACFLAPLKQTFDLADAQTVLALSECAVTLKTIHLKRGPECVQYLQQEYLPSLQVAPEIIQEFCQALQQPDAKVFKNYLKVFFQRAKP
Chain of UniProt A8MPS7 (A8MPS7 whole entry, looked up): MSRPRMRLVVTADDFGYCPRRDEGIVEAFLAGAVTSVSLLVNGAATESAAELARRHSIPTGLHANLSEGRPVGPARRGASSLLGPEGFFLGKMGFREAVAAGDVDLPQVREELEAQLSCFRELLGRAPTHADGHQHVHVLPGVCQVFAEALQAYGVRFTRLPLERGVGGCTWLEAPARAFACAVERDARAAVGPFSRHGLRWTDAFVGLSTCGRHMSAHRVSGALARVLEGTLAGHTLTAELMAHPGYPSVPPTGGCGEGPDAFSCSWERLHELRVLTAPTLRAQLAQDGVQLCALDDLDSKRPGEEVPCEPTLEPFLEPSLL
Chain of UniProt Q9Y4E6 (Q9Y4E6 whole entry, looked up): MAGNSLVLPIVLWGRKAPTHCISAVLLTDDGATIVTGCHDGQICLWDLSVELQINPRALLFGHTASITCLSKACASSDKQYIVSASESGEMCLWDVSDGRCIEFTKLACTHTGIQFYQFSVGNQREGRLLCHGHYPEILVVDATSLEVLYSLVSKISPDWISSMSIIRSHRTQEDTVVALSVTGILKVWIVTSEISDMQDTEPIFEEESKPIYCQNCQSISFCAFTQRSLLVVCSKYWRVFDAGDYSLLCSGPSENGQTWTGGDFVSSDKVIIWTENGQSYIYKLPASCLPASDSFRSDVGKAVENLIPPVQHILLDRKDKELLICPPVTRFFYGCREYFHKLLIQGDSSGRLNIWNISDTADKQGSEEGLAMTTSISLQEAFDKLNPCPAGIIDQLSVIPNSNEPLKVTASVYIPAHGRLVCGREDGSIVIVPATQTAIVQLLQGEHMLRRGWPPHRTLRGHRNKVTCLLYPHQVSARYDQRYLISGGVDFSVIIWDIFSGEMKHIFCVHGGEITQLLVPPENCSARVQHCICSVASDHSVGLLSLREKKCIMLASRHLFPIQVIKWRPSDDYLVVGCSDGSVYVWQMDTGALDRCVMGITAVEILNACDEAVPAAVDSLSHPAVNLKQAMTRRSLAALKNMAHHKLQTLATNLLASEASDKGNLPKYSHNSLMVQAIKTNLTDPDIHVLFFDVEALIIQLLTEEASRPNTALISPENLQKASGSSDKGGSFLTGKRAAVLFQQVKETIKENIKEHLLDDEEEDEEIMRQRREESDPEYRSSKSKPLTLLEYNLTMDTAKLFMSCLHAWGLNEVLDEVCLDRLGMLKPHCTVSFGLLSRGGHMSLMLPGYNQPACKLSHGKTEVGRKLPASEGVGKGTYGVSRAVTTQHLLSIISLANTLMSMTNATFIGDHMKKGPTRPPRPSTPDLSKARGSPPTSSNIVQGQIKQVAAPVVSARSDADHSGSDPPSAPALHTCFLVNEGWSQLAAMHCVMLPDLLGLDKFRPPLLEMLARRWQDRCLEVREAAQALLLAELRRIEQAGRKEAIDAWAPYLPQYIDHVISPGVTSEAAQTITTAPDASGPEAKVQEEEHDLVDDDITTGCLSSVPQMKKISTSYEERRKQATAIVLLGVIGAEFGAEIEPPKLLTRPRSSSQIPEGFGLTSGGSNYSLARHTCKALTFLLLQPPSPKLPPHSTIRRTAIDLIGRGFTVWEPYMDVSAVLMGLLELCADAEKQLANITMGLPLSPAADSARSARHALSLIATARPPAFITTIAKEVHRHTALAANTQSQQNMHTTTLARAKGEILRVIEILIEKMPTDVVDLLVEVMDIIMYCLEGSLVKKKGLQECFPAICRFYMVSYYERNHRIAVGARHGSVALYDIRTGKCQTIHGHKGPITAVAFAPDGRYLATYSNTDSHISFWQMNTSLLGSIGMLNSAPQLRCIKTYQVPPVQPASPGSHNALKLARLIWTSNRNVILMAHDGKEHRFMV
Chain of UniProt Q9BQA1 (Q9BQA1 whole entry, looked up): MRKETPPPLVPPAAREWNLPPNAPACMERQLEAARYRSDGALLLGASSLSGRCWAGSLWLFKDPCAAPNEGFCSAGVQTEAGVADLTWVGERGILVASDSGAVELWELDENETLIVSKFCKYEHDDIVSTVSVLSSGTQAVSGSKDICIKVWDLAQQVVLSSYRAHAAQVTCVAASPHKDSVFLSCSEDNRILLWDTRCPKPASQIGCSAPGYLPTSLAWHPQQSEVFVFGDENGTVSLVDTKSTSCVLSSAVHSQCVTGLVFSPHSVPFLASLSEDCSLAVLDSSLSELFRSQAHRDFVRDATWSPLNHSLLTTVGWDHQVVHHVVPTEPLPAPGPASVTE
Chain of UniProt Q9H9H4 (Q9H9H4 whole entry, looked up): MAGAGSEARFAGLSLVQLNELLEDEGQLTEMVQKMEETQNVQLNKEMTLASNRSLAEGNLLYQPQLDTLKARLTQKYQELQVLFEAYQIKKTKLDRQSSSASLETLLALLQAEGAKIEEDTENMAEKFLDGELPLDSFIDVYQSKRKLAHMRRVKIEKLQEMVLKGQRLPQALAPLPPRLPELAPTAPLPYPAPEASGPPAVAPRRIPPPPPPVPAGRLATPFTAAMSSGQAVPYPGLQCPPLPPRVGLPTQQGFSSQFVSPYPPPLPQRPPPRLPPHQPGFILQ
Chain of UniProt Q96AX1 (Q96AX1 whole entry, looked up): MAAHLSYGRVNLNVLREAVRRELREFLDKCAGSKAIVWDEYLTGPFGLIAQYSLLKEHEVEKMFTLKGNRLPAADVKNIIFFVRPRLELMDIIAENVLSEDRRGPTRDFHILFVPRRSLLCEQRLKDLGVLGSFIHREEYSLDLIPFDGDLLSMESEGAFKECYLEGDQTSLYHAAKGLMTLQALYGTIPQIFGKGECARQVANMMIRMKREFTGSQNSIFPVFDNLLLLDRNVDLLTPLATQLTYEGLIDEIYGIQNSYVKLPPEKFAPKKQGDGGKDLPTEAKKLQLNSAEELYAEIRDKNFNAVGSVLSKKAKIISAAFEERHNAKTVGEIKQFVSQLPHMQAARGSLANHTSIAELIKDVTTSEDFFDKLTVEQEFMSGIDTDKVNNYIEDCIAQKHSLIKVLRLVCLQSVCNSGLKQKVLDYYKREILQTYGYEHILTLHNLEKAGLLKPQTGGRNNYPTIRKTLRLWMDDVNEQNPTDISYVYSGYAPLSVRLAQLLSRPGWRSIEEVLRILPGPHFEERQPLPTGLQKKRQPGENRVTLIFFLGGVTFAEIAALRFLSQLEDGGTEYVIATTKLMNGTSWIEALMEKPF
Chain of UniProt Q9BRT2 (Q9BRT2 whole entry, looked up): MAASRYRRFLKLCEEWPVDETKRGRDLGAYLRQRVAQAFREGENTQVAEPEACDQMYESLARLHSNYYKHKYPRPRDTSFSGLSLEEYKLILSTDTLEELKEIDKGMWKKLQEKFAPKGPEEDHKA
Chain of UniProt Q9Y484 (Q9Y484 whole entry, looked up): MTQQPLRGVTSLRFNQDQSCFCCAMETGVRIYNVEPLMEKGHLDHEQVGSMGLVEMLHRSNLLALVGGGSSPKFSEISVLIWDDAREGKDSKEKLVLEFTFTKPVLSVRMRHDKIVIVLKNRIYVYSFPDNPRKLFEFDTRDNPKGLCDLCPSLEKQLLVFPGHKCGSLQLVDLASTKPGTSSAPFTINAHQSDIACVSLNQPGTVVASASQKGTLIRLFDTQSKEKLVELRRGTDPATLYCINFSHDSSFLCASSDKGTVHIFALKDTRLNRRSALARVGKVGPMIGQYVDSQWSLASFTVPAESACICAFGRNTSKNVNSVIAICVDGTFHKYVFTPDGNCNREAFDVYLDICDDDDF

Row | Target | log2 fold change (lapatinib) | log2 fold change (pictilisib) | log2 fold change (crizotinib) | log2 fold change [1] | log2 fold change (duvelisib) | log2 fold change (gandotinib) | log2 fold change (tozasertib) | log2 fold change (doramapimod) | log2 fold change (bafetinib) | log2 fold change [2] | log2 fold change (nilotinib) | log2 fold change [3] | log2 fold change (dasatinib) | log2 fold change [4] | log2 fold change [5] | log2 fold change (quisinostat) | log2 fold change (tipifarnib) | log2 fold change [6] | log2 fold change [7] | log2 fold change [8]
1 | YDJC (UniProt A8MPS7) | -0.003 | -0.016 | 0.022 | -0.031 | -0.044 | 0.02 | 0.022 | 0.025 | -0.017 | -0.033 | -0.027 | 0.045 | -0.1 | -0.044 | -0.02 | -0.03 | -0.045 | -0.001 | 0.021 | 0.074
2 | ZC3H13 (UniProt Q5T200) | -0.013 | -0.022 | -0.057 | 0.039 | 0.041 | -0.063 | 0.062 | 0.149 | 0.017 | 0.102 | -0.033 | 0.137 | -0.035 | 0.144 | -0.044 | -0.067 | -0.184 | 0.002 | 0.028 | -0.049
3 | VAV3 isoform 4 (UniProt Q9UKW4) | -0.167 | -0.057 | -0.217 | -0.655 (active) | -0.008 | 0.135 | -0.093 | 0.325 | 0.023 | 0.242 | 0.155 | -0.028 | -0.061 | -0.055 | 0.08 | 0.121 | -0.012 | -0.017 | -0.054 | 0.038
4 | XPOT (UniProt O43592) | -0.033 | 0.013 | -0.051 | -0.044 | 0.022 | -0.086 | -0.007 | 0 | -0.04 | 0.057 | -0.011 | -0.017 | -0.064 | 0 | -0.004 | -0.056 | 0.005 | 0.037 | 0.003 | -0.001
5 | WDR45 isoform 2 (UniProt Q9Y484) | -0.002 | -0.011 | -0.048 | -0.229 (active) | -0.04 | -0.051 | -0.025 | 0.054 | -0.047 | 0.179 | 0.04 | -0.01 | -0.085 | -0.027 | 0.049 | 0.06 | 0.009 | 0.013 | -0.042 | -0.028
6 | VPS18 (UniProt Q9P253) | 0.009 | -0.017 | -0.049 | -0.056 | -0.04 | -0.032 | -0.003 | -0.004 | -0.06 | 0.047 | -0.013 | -0.029 | -0.016 | 0.003 | -0.005 | -0.018 | -0.05 | 0.029 | 0.01 | -0.019
7 | UQCC2 (UniProt Q9BRT2) | 0.007 | 0.009 | 0.036 | 0.158 | 0.026 | -0.091 | -0.015 | 0.014 | 0.001 | -0.093 | -0.018 | -0.006 | 0.002 | 0.012 | -0.001 | 0 | 0.058 | -0.076 | -0.005 | 0.018
8 | WDR36 (UniProt Q8NI36) | 0.013 | -0.008 | -0.02 | 0.024 | 0.016 | -0.097 | 0.017 | 0.061 | 0.005 | -0.004 | 0.003 | -0.015 | 0.012 | 0.002 | 0.025 | -0.014 | -0.002 | 0.03 | -0.004 | -0.01
9 | WDR7 (UniProt Q9Y4E6) | -0.029 | -0.037 | -0.058 | -0.076 | -0.008 | 0.014 | -0.012 | 0.043 | -0.04 | 0.085 | 0.001 | -0.018 | -0.088 | -0.011 | 0.003 | -0.016 | -0.032 | 0.014 | 0.007 | -0.03
10 | WDR41 (UniProt Q9HAD4) | 0.013 | 0.099 | 0.022 | -0.037 | -0.026 | 0.149 | -0.069 | 0.241 (active) | -0.065 | 0.126 | -0.012 | -0.023 | 0.028 | -0.011 | 0.005 | -0.036 | -0.077 | -0.009 | -0.032 | -0.017
11 | VPS33A (UniProt Q96AX1) | 0 | -0.005 | -0.025 | -0.03 | 0.039 | -0.043 | 0.01 | 0 | 0.014 | 0.036 | -0.007 | -0.004 | -0.007 | -0.027 | 0.045 | -0.018 | -0.006 | 0.041 | 0.021 | -0.034
12 | VPS37B (UniProt Q9H9H4) | 0.016 | -0.053 | 0.017 | 0.034 | -0.009 | -0.028 | 0.021 | 0.006 | -0.034 | -0.04 | 0.025 | -0.078 | -0.024 | 0.046 | -0.01 | -0.05 | -0.002 | -0.024 | -0.005 | 0
13 | WDR77 (UniProt Q9BQA1) | 0.012 | 0.016 | -0.027 | 0.014 | 0.119 | -0.037 | -0.005 | 0.008 | -0.024 | -0.047 | 0.056 | 0.028 | 0.093 | 0 | -0.013 | 0.014 | 0.048 | 0.006 | -0.008 | 0.039
14 | ZNHIT6 (UniProt Q9NWK9) | 0.042 | 0.006 | -0.006 | 0.061 | -0.002 | 0.008 | -0.029 | -0.024 | -0.026 | -0.004 | -0.023 | 0 | -0.037 | -0.005 | 0.004 | -0.04 | 0.014 | 0.087 | 0.028 | -0.022
15 | USP16 (UniProt Q9Y5T5) | 0.003 | -0.049 | -0.018 | 0.003 | 0.049 | -0.039 | 0.006 | -0.017 | -0.037 | 0.035 | 0.016 | 0.005 | 0.053 | 0.014 | 0.041 | -0.014 | 0.016 | 0.011 | 0.023 | 0.012
